Measured values taken from paper PMC12820563, “FoxP3 forms a head-to-head dimer in vivo and stabilizes its multimerization on adjacent microsatellites”.
The full ranking holds about 16,000 sequences; the median of “rpm ratio (pull-down/input)” is about 0.94, and the highest 2% start at about 1.7. The list comes from a sample in which the highest values are over-represented; it also holds similar and randomly drawn sequences.

Biological target: T1, MBP-FoxP1dN (Mus musculus, UniProt P58462 326-579)
T1 sequence: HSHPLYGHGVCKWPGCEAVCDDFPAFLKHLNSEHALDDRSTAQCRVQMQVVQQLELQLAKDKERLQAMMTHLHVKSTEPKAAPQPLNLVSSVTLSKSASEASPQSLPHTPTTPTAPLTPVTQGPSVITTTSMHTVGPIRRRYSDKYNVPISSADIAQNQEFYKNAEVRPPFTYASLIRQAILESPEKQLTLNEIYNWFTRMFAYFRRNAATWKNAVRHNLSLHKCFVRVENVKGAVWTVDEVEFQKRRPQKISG
Assay: PD-seq (MBP pull-down with sequencing); 20 mM Tris-HCl pH 7.5, 100 mM NaCl, 1.5 mM MgCl2, 0.4 uM protein, 0.1 uM dsDNA library, 30 min, room temperature, amylose pull-down; high values mean tight binding
Settings: protein: recombinant; tags: His6-MBP; chain copies: 2; dsDNA, one strand shown
Outline: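 Protein and DNA were mixed at 0.4 µM and 0.1 µM and held for 30 min at room temperature in Tris pH 7.5 buffer with NaCl and MgCl2; the protein was a His6-MBP-tagged, N-terminally truncated mouse FoxP3 or FoxP1 fragment from E. coli, and the DNA a Klenow-filled double-stranded degenerate library. Amylose resin captured the complexes, which were washed three times. Binding is read as reads-per-million enrichment of pull-down versus input after Illumina sequencing, with replicates pooled.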

Sequence	binding signal
GATGATTGTTCTCCCAGCTGATGAATTTTAGGTGTCGAGTAAACAAATTTTCCTAATCTTTCTGTTCAAGCGCCATCTAC	0.902 RPM ratio (pull-down/input)
GATGATTGTTCTCCCAGCTGATGAATTTATCGTATCGAGTAAACAAATTTTCCTAATCTTTCTGTTCAAGCGCCATCTAC	1.22 RPM ratio (pull-down/input)
GATGATTGTTCTCCCAGCTGATGAATTAGCGCACTCGAGTAAACAAATTTTCCTAATCTTTCTGTTCAAGCGCCATCTAC	0.88 RPM ratio (pull-down/input)
GATGATTGTTCTCCCAGCTGATGAATTAGACTTCTCGAGTAAACAAATTTTCCTAATCTTTCTGTTCAAGCGCCATCTAC	0.789 RPM ratio (pull-down/input)
GATGATTGTTCTCCCAGCTGATGAATTTTACGGATCGAGTAAACAAATTTTCCTAATCTTTCTGTTCAAGCGCCATCTAC	0.879 RPM ratio (pull-down/input)
GATGATTGTTCTCCCAGCTGATGAATTCTTCGTGTCGAGTAAACAAATTTTCCTAATCTTTCTGTTCAAGCGCCATCTAC	0.867 RPM ratio (pull-down/input)
GATGATTGTTCTCCCAGCTGATGAATTGGTGTGGTCGAGTAAACAAATTTTCCTAATCTTTCTGTTCAAGCGCCATCTAC	1.04 RPM ratio (pull-down/input)
GATGATTGTTCTCCCAGCTGATGAATTGATGCCATCGAGTAAACAAATTTTCCTAATCTTTCTGTTCAAGCGCCATCTAC	1.39 RPM ratio (pull-down/input)
GATGATTGTTCTCCCAGCTGATGAATTAAGCCTATCGAGTAAACAAATTTTCCTAATCTTTCTGTTCAAGCGCCATCTAC	0.873 RPM ratio (pull-down/input)
GATGATTGTTCTCCCAGCTGATGAATTGAACGTTTCGAGTAAACAAATTTTCCTAATCTTTCTGTTCAAGCGCCATCTAC	0.869 RPM ratio (pull-down/input)
GATGATTGTTCTCCCAGCTGATGAATTTGCATGATCGAGTAAACAAATTTTCCTAATCTTTCTGTTCAAGCGCCATCTAC	1.05 RPM ratio (pull-down/input)
GATGATTGTTCTCCCAGCTGATGAATTTGGGGTGTCGAGTAAACAAATTTTCCTAATCTTTCTGTTCAAGCGCCATCTAC	0.832 RPM ratio (pull-down/input)
GATGATTGTTCTCCCAGCTGATGAATTTTTTCTGTCGAGTAAACAAATTTTCCTAATCTTTCTGTTCAAGCGCCATCTAC	0.986 RPM ratio (pull-down/input)
GATGATTGTTCTCCCAGCTGATGAATTCTGTTGTTCGAGTAAACAAATTTTCCTAATCTTTCTGTTCAAGCGCCATCTAC	2.6 RPM ratio (pull-down/input)
GATGATTGTTCTCCCAGCTGATGAATTTTACAAATCGAGTAAACAAATTTTCCTAATCTTTCTGTTCAAGCGCCATCTAC	1.1 RPM ratio (pull-down/input)
GATGATTGTTCTCCCAGCTGATGAATTATTTTCATCGAGTAAACAAATTTTCCTAATCTTTCTGTTCAAGCGCCATCTAC	1.27 RPM ratio (pull-down/input)

Sequence	binding signal
GATGATTGTTCTCCCAGCTGATGAATTTTTTGATTCGAGTAAACAAATTTTCCTAATCTTTCTGTTCAAGCGCCATCTAC	1.02 RPM ratio (pull-down/input)
GATGATTGTTCTCCCAGCTGATGAATTTTGCTTTTCGAGTAAACAAATTTTCCTAATCTTTCTGTTCAAGCGCCATCTAC	1.49 RPM ratio (pull-down/input)
GATGATTGTTCTCCCAGCTGATGAATTTATGTAATCGAGTAAACAAATTTTCCTAATCTTTCTGTTCAAGCGCCATCTAC	1.95 RPM ratio (pull-down/input)
GATGATTGTTCTCCCAGCTGATGAATTGATGACATCGAGTAAACAAATTTTCCTAATCTTTCTGTTCAAGCGCCATCTAC	1.34 RPM ratio (pull-down/input)
GATGATTGTTCTCCCAGCTGATGAATTTCTGTGTTCGAGTAAACAAATTTTCCTAATCTTTCTGTTCAAGCGCCATCTAC	1.23 RPM ratio (pull-down/input)
GATGATTGTTCTCCCAGCTGATGAATTTACCCCGTCGAGTAAACAAATTTTCCTAATCTTTCTGTTCAAGCGCCATCTAC	1.07 RPM ratio (pull-down/input)
GATGATTGTTCTCCCAGCTGATGAATTCGATTGCTCGAGTAAACAAATTTTCCTAATCTTTCTGTTCAAGCGCCATCTAC	0.842 RPM ratio (pull-down/input)
GATGATTGTTCTCCCAGCTGATGAATTGAATTGTTCGAGTAAACAAATTTTCCTAATCTTTCTGTTCAAGCGCCATCTAC	0.984 RPM ratio (pull-down/input)
GATGATTGTTCTCCCAGCTGATGAATTTGTCTATTCGAGTAAACAAATTTTCCTAATCTTTCTGTTCAAGCGCCATCTAC	1.28 RPM ratio (pull-down/input)
GATGATTGTTCTCCCAGCTGATGAATTCCTAATATCGAGTAAACAAATTTTCCTAATCTTTCTGTTCAAGCGCCATCTAC	1.07 RPM ratio (pull-down/input)
GATGATTGTTCTCCCAGCTGATGAATTTCTGTCGTCGAGTAAACAAATTTTCCTAATCTTTCTGTTCAAGCGCCATCTAC	0.96 RPM ratio (pull-down/input)
GATGATTGTTCTCCCAGCTGATGAATTAATGTAATCGAGTAAACAAATTTTCCTAATCTTTCTGTTCAAGCGCCATCTAC	1.68 RPM ratio (pull-down/input)
GATGATTGTTCTCCCAGCTGATGAATTAATGTTTTCGAGTAAACAAATTTTCCTAATCTTTCTGTTCAAGCGCCATCTAC	2.45 RPM ratio (pull-down/input)
GATGATTGTTCTCCCAGCTGATGAATTGTTTGCCTCGAGTAAACAAATTTTCCTAATCTTTCTGTTCAAGCGCCATCTAC	1.96 RPM ratio (pull-down/input)
GATGATTGTTCTCCCAGCTGATGAATTTTCCCTATCGAGTAAACAAATTTTCCTAATCTTTCTGTTCAAGCGCCATCTAC	0.937 RPM ratio (pull-down/input)
